DT40 TDP1 no CPT: qHTS for Inhibitors of human tyrosyl-DNA phosphodiesterase 1 (TDP1): qHTS in cells in absence of CPT; hit rate 15% among 420,000; Potency, µM (top dose mostly 46.2 µM), without a hit: at the top dose activity change, negative = growth inhibition, actives largely listed as inhibitors; AID 686978, 2013; DT40 Tdp1-/- hTDP1 cells, no CPT, ATP luminescence, 48 h; further: potency means the concentration at half of the fitted maximal effect; nearly all actives have a fitted effect of over 55% in size
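Readout: luminescence from CellTiter-Glo after 30 min in the dark at RT. Cells: DT40 Tdp1-/- with stable hTDP1, 400/well. Exposure: compounds alone, ≥48 hr, 37 °C.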
IL1B secr inh: inflammasome signaling inhibition, IL-1 beta readout; THP-1 LPS/ATP IL-1B secretion, AlphaLISA, 16 h; active compounds read low; activity change, % at 57.5 µM; hit rate 4.7% among 360,000; AID 743279; in the data active means activity change below about -50%; inconclusive means mostly about -30% to -49%
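Secreted IL-1B measured by AlphaLISA bead assay after 16 h compound exposure of THP-1 cells; compounds (final up to 57.5 uM) added 1 h before LPS (250 ng/mL) and ATP (1.25 mM) stimulation; lower signal means less secretion.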
TDP1 cell CPT: DT40-hTDP1 cell growth loss with CPT. hit rate 12% among 420,000. Potency, µM (top dose mostly 46.2 µM), without a hit: top-dose activity change, negative = growth inhibition, actives largely listed as inhibitors. chicken DT40 Tdp1-/-;hTDP1 cells + 20 nM CPT, ATP luminescence, 48 h; further: potency means the concentration at half of the fitted maximal effect; nearly all actives have a fitted effect of over 55% in size
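Chicken DT40 Tdp1-/- cells stably complemented with human TDP1 were seeded at 400 cells/well in medium containing 20 nM camptothecin, exposed to pin-transferred compounds, and grown at 37 °C for at least 48 hr. Viability was read as ATP luminescence.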
HT1080NT lethal: kills 2HG-producing HT-1080-NT fibrosarcoma cells; HT-1080-NT fibrosarcoma viability, CellTiter-Glo ATP luminescence, 48 h; Potency, µM (top dose mostly 46.1 µM), for the others: top-dose activity, negative = less viability, hits mostly cytotoxic; hit rate 1.6% among 360,000; AID 686970;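 further: NT is the 2HG producing partner of a matched IDH1 knockdown line; potency means the concentration at half of the fitted maximal effect; 0% = DMSO-treated cells and -100% = media-only wells without cells; nearly all actives have a fitted effect of over 55% in size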
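Luminescent CellTiter-Glo readout after 48 hours of compound exposure at 37 degrees C defined viability of HT-1080-NT cells. Activity was normalized to DMSO wells and cell-free media wells; concentration-response curves were fitted and assigned curve classes.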
HT1080 IDH1KD tx: kills HT-1080 cells with IDH1 knockdown. HT-1080 IDH1 knockdown viability, ATP luminescence, 48 h. Potency, µM (doses to about 46.1 µM), for the others: at the highest dose activity, negative = toxicity, hits mostly cytotoxic. hit rate 2% among 360,000. AID 686971;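 further: potency means the concentration at half of the fitted maximal effect; 0% = DMSO wells and -100% = cell-free medium wells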
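Cytotoxicity counter-line: IDH1KD HT-1080, 48 h, CellTiter-Glo. Curves classed by r2, magnitude and activity.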
* marks the source's active call; other numbers are inactive results; ? = inconclusive; . = no result given; [ ] = another dose, or the depositor's remark. An excerpt weighted towards active compounds, which were near 19% of everything screened. Unless noted, the call rests on the fitted dose curve; in most records, active means well fitted curve in the direction sought with a large enough effect; inconclusive means small, poorly fitted or top-dose-only effect, or another doubt; inactive means no such curve, though single readings can be large; an effect the other way counts as inactive or inconclusive. Unless noted, on the % scale 0 is the no-effect control and ±100 the full control effect.

SMILES	DT40 TDP1 no CPT	IL1B secr inh	TDP1 cell CPT	HT1080NT lethal	HT1080 IDH1KD tx
Cc1ccc(-c2cc(=O)c3cc(C)ccc3[nH]2)cc1	3.66µM*	56.9	5.17µM*	?	20.6µM*
O=C(NCCC1CCCCN1S(=O)(=O)c1ccc(Cl)cc1)C(=O)NCc1cccnc1 (configuration not stated)	?	-9.7	?	-3.5%	-9.6%
Cc1cc(NC(=O)CCCS(=O)(=O)c2nc(-c3cccs3)cc(C(F)(F)F)n2)no1	2.59µM*	-69.5*	2.59µM*	5.8µM*	5.8µM*
COCCCNC(=O)c1cccc2c(-c3ccc(OC)cc3C)coc12	?	-5.9	18.4µM*	?	?
CC1(c2ccc(OCC#N)cc2)C=C(c2ccc(OCC#N)cc2)n2nc(C(F)(F)F)nc2N1 (configuration not stated)	?	-85.9*	?	-2.4%	?
CCc1c(-c2cccc(Br)c2)ncn1Cc1cccc(-c2ccccc2)c1	23.1µM*	-95.1*	?	-92.8%	?
CC(C)n1c(SCC(=O)N2CCCCC2)nc2c1c(=O)n(C)c(=O)n2C	-18.6%	66.1	-8.4%	-4.5%	-2.3%
CC(C(=O)NC(C)(C)C)N(Cc1cccs1)C(=O)CCN1CCc2ccccc21 (configuration not stated)	?	20.3	23.1µM*	-14.5%	-21.4%
COc1ccc(CCn2c(-n3nc(C)cc3C)nc3c2c(=O)[nH]c(=O)n3C)cc1	1.64µM*	48.6	1.84µM*	?	?
O=C(Nc1ccc(Cc2ccncc2)cc1)c1ccc(Br)o1	-17.3%	?	-7.0%	2.9%	?
C[C@H]1C[C@H]2[C@@H]3CCC4=CC(=O)C=C[C@]4(C)[C@H]3C(=O)C[C@]2(C)[C@@]1(O)C(=O)CO	-25.1%	.	-11.5%	.	.
CSc1ccccc1C(=O)Nc1ccccc1C(=O)NC(C)C	?	1.4	23.1µM*	-0.7%	-13.9%
CN(C)/C=C1/C=C(c2ccccc2)OC1=O	?	-53.3*	?	?	?
CC(CCc1ccccc1)NC(=O)c1nnc(Cc2ccc(Cl)cc2)o1 (configuration not stated)	?	-59.0*	29.1µM*	-0.1%	-7.8%
Cc1ccc(NC(=O)C2CC(=O)Nc3nncn32)cc1 (configuration not stated)	-23.7%	1.2	1.9%	-2.0%	-1.9%
CCCN(CCC)C(=O)CSc1nc2ccccc2c(=O)n1Cc1ccco1	20.6µM*	.	18.4µM*	.	.
CCc1ccccc1OCC(=O)NCC1COc2ccccc2O1 (configuration not stated)	?	-11.7	?	2.2%	-1.2%
COc1ccc(S(=O)(=O)N2CCN(C(=O)c3ccc(=O)[nH]n3)CC2)cc1OC	4.3%	14.6	0.9%	6.8%	-2.0%
CN1CCN(C(CNC(=O)C(=O)NC2CCCC2)c2ccc(F)cc2)CC1 (configuration not stated)	2.9%	-2.2	-1.2%	14.1%	6.4%
Cc1nn(Cc2ccccc2)c(C)c1/C=N/NC(=O)CNc1cccc(C(F)(F)F)c1	?	-23.4	-73.3%	-22.5%	-28.6%
O=C(C1CCC1)N1CCc2cc(S(=O)(=O)N3CCN(c4ccccc4)CC3)ccc21	-19.8%	.	-28.6%	.	.
O=C(c1cc(-c2ccccc2)nn1-c1ccccc1)N1CCN(S(=O)(=O)c2ccc(F)cc2)CC1	?	30.9	?	0.4%	-0.9%
CC12CCC(=O)N1C(C(=O)N1CCN(S(=O)(=O)c3ccc(F)c(F)c3)CC1)CS2 (configuration not stated)	-19.3%	2.8	4.1%	0.5%	0.7%
COc1ccccc1C(=O)CSc1nccn1C	16.4µM*	-18.8	?	?	-6.8%
Cc1nn(Cc2c(Cl)cccc2Cl)c(Cl)c1/C=C/C(=O)OCC(=O)NCC(F)(F)F	?	18.8	?	4.4%	9.1%
SMILES	DT40 TDP1 no CPT	IL1B secr inh	TDP1 cell CPT	HT1080NT lethal	HT1080 IDH1KD tx
Cc1cc2ccccc2n1CCNC(=O)c1ccccc1	?	-10.5	?	1.9%	-1.2%
O=C(COC(=O)c1cc(S(=O)(=O)N2CCOCC2)ccc1F)Nc1cc([N+](=O)[O-])ccc1F	-8.3%	-21.8	-2.5%	1.9%	-1.8%
Cc1ccc(SC[C@H](Cc2ccccc2)N2CC[C@@H](NC(=O)OCc3ccccc3)CCC2=O)cc1	12.6µM*	.	17.8µM*	.	.
C=Cc1ccc(CC2(C)C(=O)Nc3ccc(Cl)cc32)cc1 (configuration not stated)	-27.1%	14.6	-12.2%	-27.7%	-26.8%
CCN1CCCC1CNC(=O)CN(C)S(=O)(=O)c1ccc(Cl)cc1 (configuration not stated)	-1.8%	5.3	7.7%	13.9%	7.7%
Cc1ccc(NC(=O)C2CCN(C(=O)c3cnn(-c4ccccc4)c3-n3cccc3)CC2)cc1	13µM*	.	?	.	.
COC(=O)c1ccc(COc2ccc(-c3nnn(CC(=O)NC(C)(C)C)n3)cc2)cc1	?	0.0	-18.7%	17.6%	2.6%
NS(=O)(=O)c1ccc(N2N=C(c3ccccc3)CC2c2cccc(F)c2)cc1 (configuration not stated)	-23.1%	?	?	-4.1%	-6.2%
CCCCn1c2ccc(C)cc2c2nnc(SCCN3CCCCC3)nc21	20.6µM*	-78.4*	?	-11.1%	-13.2%
O=C1C=CC(=O)N1CCCCCCCCCCN1C(=O)C=CC1=O	1.3µM*	-86.6*	0.581µM*	?	?
COc1cccc(C2=CC(c3cccc(OC)c3OC)n3nnnc3N2)c1 (configuration not stated)	16.4µM*	-18.1	11.6µM*	?	16.4µM*
COc1ccc(CN(C)C(=O)c2cccc(S(=O)(=O)N3CCc4ccccc43)c2)c(OC)c1	14.6µM*	-21.7	20.6µM*	-8.7%[9.24 µM]	-11.9%
CC(=O)Nc1ccc(S(=O)(=O)N2CCN(CC(O)COc3ccc4ccccc4c3)CC2)cc1 (configuration not stated)	?	-61.4*	?	0.708µM*	?
CC(=O)Nc1ccc(/C=C/c2nc(-c3ccccc3O)n[nH]2)cc1	29.1µM*	1.6	?	-17.7%	-7.8%
CCOC(=O)N1CCC(NC(=O)c2cc3c(=O)n(C)c4ccccc4c3n2C)CC1	?	-5.4	20.6µM*	0.6%	0.6%
CCc1nc(NCC2CCCN2CC)c2nnn(Cc3ccccc3F)c2n1 (configuration not stated)	?	28.7	?	?	-15.4%
COCCNC(=S)Nc1ccc(N2CCOCC2)c(S(=O)(=O)Nc2ccc(Cl)cc2)c1	10.3µM*	-3.0	?	-2.4%	4.7%
c1ccc(N=NN2CCOCC2)cc1	1.7%	12.4	0.7%	2.5%	1.1%

Compound activity deposited in PubChem BioAssay by National Center for Advancing Translational Sciences (NCATS).
